Bioassay records as filed in PubChem BioAssay.
PREPL inh: inhibits the human prolyl oligopeptidase-like enzyme. Q4J6C6. recombinant PREPL, fluorescence polarization activity-based probe. inhibition, % at 5.96 µM. 0.68% of 320,000 active. AID 2751; in the data active = inhibition above about 43%;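 also: 0% = enzyme with DMSO and 100% = wells lacking enzyme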
VLA-4 inh: inhibition in a human VLA-4 binding assay | P13612 | VLA-4 expressing cells, ligand binding flow cytometry | inhibition, % (about 7 µM as worked out from the volumes in the protocol) | 0.2% of 330,000 active; in the data active = inhibition above about 50%
JMJD2C inh: human JMJD2C demethylase inhibition; AID 2099; inhibition, % at 2.35 µM; 0.069% of 330,000 active; GST-JMJD2C(1-420) H3K9me3 demethylation, DELFIA europium; Q9H3R0;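 active = more than half of a compound's replicate wells show inhibition beyond 50%, single wells judged on their own value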;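 also: signal counts dimethyl H3K9 product captured on neutravidin plate; 0% = median of DMSO wells and 100% = 0.3 times that DMSO median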
Pemphigus Ab inh: inhibitors of pemphigus antibody binding to human desmoglein-3; P32926; DSG3-coupled beads, scFv-anti-DSG3-GFP binding, flow cytometry; hits give low values; binding (percent of control), % at 10 µM; 0.48% of 310,000 active; AID 588358;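 active = binding more than 3 SD below its plate's average and above zero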;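 also: hits lower antibody fragment binding to DSG3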
GRK2 aptamer HTS: blocks RNA aptamer binding to human GRK2; AID 488847; 0.59% of 330,000 active; bead flow cytometry, FAM-aptamer displacement from GRK2; P25098; inhibition of aptamer binding, % at 10 µM;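 active = inhibition of aptamer binding above 40%, roughly 3 SD of noise, on plates passing a quality check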;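 also: median bead fluorescence of bound FAM aptamer so fluorescent compounds give negative values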
Target sequence (P25098 whole entry, looked up): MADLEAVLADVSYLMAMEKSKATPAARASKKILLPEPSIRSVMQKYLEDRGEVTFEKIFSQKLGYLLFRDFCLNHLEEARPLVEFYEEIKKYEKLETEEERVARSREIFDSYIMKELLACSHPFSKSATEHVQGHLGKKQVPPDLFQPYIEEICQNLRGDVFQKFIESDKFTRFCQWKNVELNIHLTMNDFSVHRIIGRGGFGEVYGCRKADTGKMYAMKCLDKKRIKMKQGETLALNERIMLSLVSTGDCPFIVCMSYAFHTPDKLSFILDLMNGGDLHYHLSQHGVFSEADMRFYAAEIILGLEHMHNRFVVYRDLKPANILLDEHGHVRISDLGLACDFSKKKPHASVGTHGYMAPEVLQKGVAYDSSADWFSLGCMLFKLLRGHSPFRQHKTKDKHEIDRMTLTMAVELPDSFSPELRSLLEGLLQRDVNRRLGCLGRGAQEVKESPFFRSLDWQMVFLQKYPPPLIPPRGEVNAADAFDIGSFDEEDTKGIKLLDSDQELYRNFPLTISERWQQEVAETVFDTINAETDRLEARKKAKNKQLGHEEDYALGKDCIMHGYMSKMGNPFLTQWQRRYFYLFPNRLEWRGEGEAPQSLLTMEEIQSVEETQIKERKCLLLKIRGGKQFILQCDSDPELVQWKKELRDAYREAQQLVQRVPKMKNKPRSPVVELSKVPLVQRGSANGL
GRK2 inh confirm: human GRK2 inhibition confirmation, cherry pick 1; shares compounds with GRK2 aptamer HTS; bead-bound GRK2, FAM-aptamer displacement, flow cytometry; aptamer displacement, % at 10 µM; 4% of 2,000 active;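 active = aptamer displacement above 40%, near three times the noise of non-fluorescent compounds, on plates passing quality checks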;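 also: negative values mostly reflect intrinsic compound fluorescence rather than true enhancement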
Aptamer quench SP: aptamer fluorescence quenching in GRK2 counter-screen. shares compounds with GRK2 aptamer HTS. Carboxyfluorescein RNA aptamer on beads, flow cytometry quenching; hits give low values. fluorescence response (% of DMSO), % at 10 µM. 2,000 tested, under 10 active. AID 504580;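 active = compounds that quench the bead-bound fluorescent RNA probe, cutting fluorescence to under half of the solvent control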;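 also: counterscreen run without GRK2 so only probe quenching by compound is measured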
GRK2 CP2: human GRK2 inhibition confirmation, cherry pick 2; shares compounds with GRK2 aptamer HTS; bead-bound GRK2, FAM-aptamer displacement, flow cytometry; inhibition of aptamer binding, % at 10 µM; 360 tested, under 10 active; AID 504782;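 active = inhibition of aptamer binding above 40%, about triple the noise seen with nonglowing compounds, on plates passing quality control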;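 also: negative values mostly come from compounds that fluoresce themselves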
FAM quench SP: counter-screen for GRK2 binding hits: quenchers of fluorescent RNA aptamer; shares compounds with GRK2 aptamer HTS; carboxyfluorescein RNA aptamer beads, flow cytometry quenching; hits give low values; fluorescence response vs DMSO, % at 10 µM; 360 tested, under 10 active; AID 588494;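 active = response vs DMSO under 50%, meaning signal dropped by over half, treated as fluorescence quencher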;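 also: labelled aptamer on streptavidin beads without GRK2 as a quench counter-screen; 100% = bead fluorescence of DMSO wells and lower means quenching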
An asterisk follows results filed as active; / = not tested or not shown. An excerpt weighted towards active compounds, which were near 1.6% of everything screened.

SMILES	PREPL inh	VLA-4 inh	JMJD2C inh	Pemphigus Ab inh	GRK2 aptamer HTS	GRK2 inh confirm	Aptamer quench SP	others
Clc1c2c(nc3ccccc13)CCC2	8	-1	26	102	1	/	/	GRK2 CP2=-8;FAM quench SP=126
NS(=O)(=O)c1ccc(CNC(=O)c2cc(S(=O)(=O)N3CCOCC3)c(Cl)cc2Cl)cc1	/	/	/	108	/	/	/
CN(C)c1ccc(-c2nn3c(-c4cccnc4)nnc3s2)cc1	31	7	0	/	2	/	/
CC[C@@H]1CC=C[C@H]2[C@H]1C(=O)N(Cc1ccccc1)[C@H]2c1ccc(C(F)(F)F)cc1	7	2	5	101	1	/	/
COc1ccc(C(=O)Nc2cccc(C(=O)NCc3ccccc3)c2)cc1	-14	-3	-5	99	0	2	100
CCCCC1=CC2=CC(=O)C(C)(OC(=O)CC)C(=O)C2=CN1CCc1c[nH]c2ccccc12 (stereo not drawn)	38	-49	-5	99	0	/	/
COCCN(Cc1ccccc1)C(=O)c1cccc(S(=O)(=O)N2CCN(Cc3ccccc3)CC2)c1	/	/	/	104	/	/	/
CC(=O)n1cc([C@H]2C=C(C(=O)NCc3ccccc3)O[C@@H](OCc3ccc(CO)cc3)C2)c2ccccc21	-13	0	-2	109	1	/	/
N#Cc1c(NC(=S)NC(=O)C2CCCC2)sc2c1CCCCC2	10	2	-5	97	24	/	/
Cc1ccc(F)c(C2C3C=CCC(c4cccc(-c5ccc(N(C)C)cc5)c4)C3C(=O)N2Cc2ccccc2)c1 (stereo not drawn)	1	6	0	95	0	5	96
CC1CN(C(=S)SCC(=O)c2ccc(Cl)cc2)CC(C)O1 (stereo not drawn)	21	-6	16	123	5	/	/
CCOC(=O)c1c(C)[nH]c(C(=O)COC(=O)CCSc2ccccc2)c1C	-1	-37	-15	102	1	/	/
COc1ccccc1NC(=O)c1cc2ccccc2o/c1=N\O	-2	1	4	95	1	/	/
CN(C)/C=C/C=C1C(=O)CCCC1=O	-7	2	29	107	42*	11	102
Cc1c(C(=O)N2CCN(c3ccccn3)CC2)cccc1[N+](=O)[O-]	3	11	-3	107	4	1	103
Nc1ccc2nc(-c3cccc(-c4nc5ccc(N)cc5[nH]4)c3)[nH]c2c1	28	-11	3	73*	99*	-53	90
Cc1cc(C(N)=O)nn1-c1c(Cl)cc(Cl)cc1Cl	-1	21	-6	101	0	/	/
Cc1nn(-c2ccccc2)c2c1C(=O)N(Cc1ccccc1)C(=O)C(C)(C)C2	1	28	-8	110	44*	-1	95
O=C(CCSCCC(=O)N1CCCC1)N1CCCC1	1	22	-9	91	45*	-4	96
O=C(Cn1c(COc2ccccc2)nc2ccccc21)Nc1cccc(Cl)c1	-6	13	-9	/	100*	/	/	GRK2 CP2=15;FAM quench SP=99
COc1ccccc1CN1CC(C(=O)NCc2cc(F)cc(C(F)(F)F)c2)CCC1=O (stereo not drawn)	0	-112	-19	96	89*	-3	96
CC(C)CNC(=O)CSc1nc2nn(-c3ccccc3)c(=O)c-2c2n1CCCCC2	8	8	10	/	39	-4	99
CCOc1ncccc1C(=O)OCC(=O)Nc1ccc2c(c1)CCC2	20	-1	-9	88	24	0	108
O=C(Nc1ccc(OCc2ccccc2)cc1)Nc1ccccc1C(=O)NCCCN1CCOCC1	32	8	-4	/	1	/	/
CC[n+]1c(/C=C(\C)OC)sc2ccccc21	/	/	/	109	/	/	/
SMILES	PREPL inh	VLA-4 inh	JMJD2C inh	Pemphigus Ab inh	GRK2 aptamer HTS	GRK2 inh confirm	Aptamer quench SP	others
CCOC(=O)Cn1c(=O)n(Cc2ccco2)c(=O)c2ccc(C(=O)NC3CCCC3)cc21	-2	-5	20	103	86*	-2	103
C[C@@]12C(=O)Nc3cc(F)c(F)cc3C(=O)N1[C@H]1c3cc(Cl)ccc3OC[C@@H]1[C@@H]2c1ccccc1	21	6	31	95	1	/	/
CN1CCN(c2ccc(NC(=O)c3cc4ccccc4o3)cc2)CC1	4	18	-6	98	/	/	/
Cc1ccc2sc(C)[n+](CCO)c2c1	-4	14	-2	98	100*	-2	97
FC(F)(F)C(F)(F)C(F)(F)c1nnc2ccc(N3CCOCC3)nn12	6	12	-4	108	1	/	/
Cc1cc(C(C)(C)C)cc(S(=O)(=O)NCCO)c1C	1	-14	6	97	99*	-5	100
O=C(O)CC(NC(=O)C12CC3CC(CC(C3)C1)C2)c1ccc(F)cc1 (stereo not drawn)	15	13	-1	112	88*	1	95
COc1ccccc1C1c2[nH]c3ccccc3c2C[C@H]2C(=O)N(C3CCN(Cc4ccccc4)CC3)CC(=O)N12 (stereo partly drawn)	23	-17	3	96	0	-29	97
CCCn1nc(C(=O)Nc2ccc(-n3cnnn3)cc2)c2ccccc2c1=O	/	/	/	103	/	/	/
COc1ccc(OC)c(NC(=O)CCS(=O)(=O)c2cc3c(cc2C)NC(=O)CO3)c1	12	25	7	100	0	/	/	GRK2 CP2=-3;FAM quench SP=106
CCC1CCCCN1Cc1nc2c(c(=O)n(C)c(=O)n2C)n1Cc1ccccc1 (stereo not drawn)	3	38	-19	106	1	/	/
O=C(O)CC(C(=O)O)N1C(=O)/C(=C/c2ccc(-c3nc4ccccc4s3)o2)SC1=S (stereo not drawn)	17	-6	-2	102	44*	8	181
O=C(COC(=O)/C=C/c1ccco1)Nc1ncc(Cl)cc1Cl	6	-8	-2	107	60*	10	100
O=C(O)CC(NC(=O)C12CC3CC(CC(C3)C1)C2)c1ccc2c(c1)OCO2 (stereo not drawn)	1	8	0	110	1	/	/
COc1ccc2sc(-c3ccccc3OC)c(-c3ccc(OC)nc3)c2c1	15	11	-3	95	0	/	/
O=C(NCCc1ccccc1)C1c2ccccc2C(=O)N1Cc1cccs1 (stereo not drawn)	12	-7	4	94	3	/	/
CN(C)S(=O)(=O)c1ccc(NC(=O)c2cc(-c3cccs3)nc3ccccc23)cc1	-5	0	-4	107	0	/	/
